Several values for one entry are separate records, joined by “and”; a condition that tells them apart may be missing. Identical values can stand only once. Screen size: about 220,000 compounds; about 830 (0.38%) were called active.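 How the source made its calls: active means compound inhibiting the enzyme by more than half at any dose during confirmatory dose-response retesting; inconclusive means strong single-dose inhibitors picked by rank but not retested; inactive means the rest.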 The list is a sample of the results. Measured potencies and affinities stand elsewhere.
What follows are molecules tested against Leucine aminopeptidase (Plasmodium falciparum (isolate 3D7)) (UniProt Q8IL11) (assay: P. falciparum M17LAP inhibitors, primary screen, biochemical, fluorogenic H-Leu-NHMec substrate, 1536-well (AID 1619;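 further: plate controls were full reaction with DMSO carrier for no effect and no enzyme background for full effect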)). Conditions: recombinant M17LAP, H-Leu-NHMec fluorogenic kinetic assay; at 30 µM; active compounds read high.
Leucine aminopeptidase (Plasmodium falciparum (isolate 3D7)), sequence (Q8IL11 whole entry, looked up): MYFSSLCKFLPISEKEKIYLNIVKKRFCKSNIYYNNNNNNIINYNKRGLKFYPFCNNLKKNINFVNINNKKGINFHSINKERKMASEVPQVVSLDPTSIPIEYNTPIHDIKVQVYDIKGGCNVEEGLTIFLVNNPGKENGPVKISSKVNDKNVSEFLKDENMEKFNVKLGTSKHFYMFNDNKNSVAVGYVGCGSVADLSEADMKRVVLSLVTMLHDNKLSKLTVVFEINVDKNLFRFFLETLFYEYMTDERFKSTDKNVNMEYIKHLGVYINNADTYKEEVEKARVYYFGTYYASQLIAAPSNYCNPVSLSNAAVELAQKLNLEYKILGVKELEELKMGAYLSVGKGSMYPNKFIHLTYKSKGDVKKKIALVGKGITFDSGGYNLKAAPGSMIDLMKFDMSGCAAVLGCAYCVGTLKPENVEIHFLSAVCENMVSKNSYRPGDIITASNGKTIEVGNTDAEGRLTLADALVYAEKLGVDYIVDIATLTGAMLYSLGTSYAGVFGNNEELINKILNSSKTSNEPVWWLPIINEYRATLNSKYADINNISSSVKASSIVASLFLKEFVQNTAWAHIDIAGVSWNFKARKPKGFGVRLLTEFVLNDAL

| Structure (SMILES) | inhibition |
| --- | --- |
| COc1ccc(C(C)NC(=O)c2cccc([N+](=O)[O-])c2)cc1OC (stereo unspecified) | 1.09% (inactive) |
| COc1ccc(NC(=S)N/C(=N/S(=O)(=O)c2ccc(C)cc2)c2ccccc2)cc1 | -2.37% (inactive) |
| CCOC(=O)c1cn(Cc2ccccc2)nn1 | -4.7% (inactive) |
| OC1(c2ccccc2)CCN(Cc2ccccc2)CC1 | 11.4% (inactive) |
| Cc1ccc(-n2cc(CN3CCN(C(=O)c4ncn[nH]4)CC3)c(-c3ccc(F)cc3)n2)cc1 | 5.18% (inactive) |
| CCCOc1ccc(N2C(=O)CC(SCc3nc4ccccc4[nH]3)C2=O)cc1 (stereo unspecified) | 9.24% (inactive) |
| CCOc1ccc(N2C(=O)CC(SCC(=O)O)C2=O)cc1 (stereo unspecified) | 11.6% (inactive) |
| CCCOc1ccc(N2C(=O)CC(SCCc3nc4ccccc4[nH]3)C2=O)cc1 (stereo unspecified) | 0.77% (inactive) |
| COC(=O)c1ccc(N2C(=O)CC(SCCN)C2=O)cc1 (stereo unspecified) | 6.69% (inactive) |
| O=c1[nH]c2cccnc2n1-c1cccc([N+](=O)[O-])c1 | -2.76% (inactive) |
| Fc1ccc(OCc2nc(-c3cccs3)no2)cc1 | -5.15% (inactive) |
| O=C(Cn1cnc2c(cnn2-c2ccc(Cl)cc2)c1=O)NCC1CCCO1 (stereo unspecified) | 8.72% (inactive) |
| COc1ccc(C2CC(=O)C=C(NCc3ccc4c(c3)OCO4)C2)cc1 (stereo unspecified) | 8.48% (inactive) |
| CCN(CC)c1nc(C)c(C(C)=O)cc1C#N | 3.26% (inactive) |
| COc1ccccc1N1CCN(S(=O)(=O)Cc2ccccc2Cl)CC1 | 3.75% (inactive) |
| COc1ccc(NC(=O)C(c2ccc(C)cc2)N(C)C(=O)c2cnccn2)cc1 (stereo unspecified) | 1.36% (inactive) |
| C/C(=N/NC(=O)CC(=O)N/N=C(\C)c1ccc([N+](=O)[O-])cc1)c1ccc([N+](=O)[O-])cc1 | 9.49% (inactive) |
| C/C(=N\NC(=O)CNc1ccccc1)c1ccccc1 | -12.8% (inactive) |
| C/C(=N\NC(=O)CCc1c(C)n[nH]c1C)c1ccc([N+](=O)[O-])cc1 | 6.88% (inactive) |
| C/C(=N\NC(=O)CC1N=C(Cc2ccccc2)NNC1=O)c1ccccc1 (stereo unspecified) | 1.8% (inactive) |
| Cc1ccc(S(=O)(=O)/N=C(\N)Nc2nc(C)c3cc(C)c(C)cc3n2)cc1 | 6.15% (inactive) |
| O=C(CCSc1ccccc1)Nc1ccc(OCc2ccccc2)cc1 | 3.34% (inactive) |
| COc1ccc(-c2nnc(SCC(=O)N/N=C/c3ccccc3C(=O)O)n2-c2ccccc2)cc1 | -3.16% (inactive) |

| Structure (SMILES) | inhibition |
| --- | --- |
| COc1cc(/C=C(/C#N)c2nc3ccccc3[nH]2)ccc1OCc1ccc(C(=O)O)o1 | -33.5% (inactive) |
| COc1cc(/C=C(/C#N)c2ccc(F)cc2)ccc1OCc1ccc(C(=O)O)o1 | 34.9% (inactive) |
| COC(=O)c1ccc(COc2ccc(/C=C(\C#N)c3nc4ccccc4[nH]3)cc2OC)o1 | -3.19% (inactive) |
| N#C/C(=C/c1ccc(OCc2ccc(C(=O)O)cc2)c(Br)c1)c1cccc(F)c1 | 7.71% (inactive) |
| COc1ccc(NC(=O)COC(=O)Cc2c(F)cccc2Cl)cc1 | 5.4% (inactive) |
| COc1ccc(NC(=O)Cc2c(F)cccc2Cl)c(OC)c1 | -1.9% (inactive) |
| COC(=O)CSc1nc(NC#N)nc(NC(C)(C)C)n1 | 4.9% (inactive) |
| COc1ccc(-c2cc(C)nc(SCc3cccc(C(=O)O)c3)n2)cc1 | 38.6% (inactive) |
| Cn1sc(NC(=O)c2ccc(Cl)cc2)nc1=O | 0.57% (inactive) |
| Cc1ccc(C(=O)Nc2nc(=O)n(C)s2)cc1 | 4.51% (inactive) |
| Cn1sc(NC(=O)c2ccccc2Cl)nc1=O | -13.2% (inactive) |
| O=C(Nc1nc2ccccc2s1)c1ccccc1 | 0.27% (inactive) |
| O=C(Nc1nc(=O)n(C(=O)c2cccc(C(F)(F)F)c2)s1)c1ccccc1 | 22.5% (inactive) |
| Cc1ccc(C(=O)Nc2nc(=O)n(C(=O)c3ccccc3C)s2)cc1 | 31.9% (inactive) |
| Cn1sc(NC(=O)c2cccc(Cl)c2)nc1=O | 12.3% (inactive) |
| Cc1ccc(C(=O)Nc2nc(=O)[nH]s2)cc1 | -1.57% (inactive) and 13.4% (inactive) |
| CCN(CC)CCCN1C(=O)CSC1c1ccc2c(c1)OCO2 (stereo unspecified) | 20.1% (inactive) |
| O=C(NNC(=O)c1ccc(Br)o1)c1ccc(NC(=O)c2ccccc2)cc1 | -6.75% (inactive) |
| COCCCN(C(=S)NC(=O)c1ccc(C(C)(C)C)cc1)c1c(N)n(Cc2ccccc2)c(=O)[nH]c1=O | 16.9% (inactive) |
| Cc1ccc(C)c(Cn2c(=O)n(CCCC(=O)NCc3ccco3)c(=O)c3ccccc32)c1 | 10% (inactive) |
| Cc1csc2nc(CCNS(=O)(=O)c3cccs3)cn12 | -4.9% (inactive) |
| O=C(NCc1ccccc1)C1=C[C@@H](c2ccc(Br)cc2)C[C@@H](OCc2ccc(CO)cc2)O1 | 7.8% (inactive) |
| CCCc1[nH]nc2c1C(c1cn[nH]c1-c1ccc(F)cc1)C(C#N)=C(N)O2 (stereo unspecified) | 29.9% (inactive) |

| Structure (SMILES) | inhibition |
| --- | --- |
| C=CCN(c1ccccc1)S(=O)(=O)c1cc(C(=O)NC2=NCCS2)ccc1Cl | -0.31% (inactive) |
| CC(C)Oc1cccc(C(=O)C2CCCN(Cc3cccn3-c3cccnc3)C2)c1 (stereo unspecified) | 4.62% (inactive) |
| O=C(COc1ccc(Br)cc1)Nc1nnc(-c2cccnc2)s1 | -6.24% (inactive) |
| Cc1ccc(C(=O)/C=C/c2c[nH]c3ccccc23)cc1 | 5.88% (inactive) |
| COCCCNC(=O)c1ccccc1NS(C)(=O)=O | -1.32% (inactive) |
| CCOC(=O)C1CCN(S(=O)(=O)c2cnc[nH]2)CC1 | 3.88% (inactive) |
| CC1CN(C(=S)c2cccc([N+](=O)[O-])c2)CC(C)O1 (stereo unspecified) | 4.78% (inactive) |
| Cc1nc2ccccc2n1C(=O)c1ccccc1[N+](=O)[O-] | 7.68% (inactive) |
| CCn1c(SCC(=O)Nc2cccc(C)n2)nnc1-c1ccco1 | 4.98% (inactive) |
| Cc1ccccc1S(=O)(=O)Nc1nc2ccccc2nc1N1CCOCC1 | 16.6% (inactive) |
| CC1=C(C(N)=O)C(c2ccccc2)n2nc(-c3cccs3)nc2N1 (stereo unspecified) | -4.69% (inactive) |
| Cc1cc(NC(=O)CSc2nnc(CNc3cccc(C(F)(F)F)c3)n2Cc2ccco2)no1 | 7.47% (inactive) |
| O=C(CSc1nnc(CNc2cccc(C(F)(F)F)c2)n1Cc1ccco1)NCc1ccco1 | 7.9% (inactive) |
| COc1ccc(NC(=O)CN(c2ccccc2)S(=O)(=O)N(C)C)cc1Cl | -2.44% (inactive) |
| COc1ccccc1-c1nnc(SCC(=O)N2CCOCC2)o1 | -5.18% (inactive) |
| Cc1ccc(S(=O)(=O)NC(=O)c2cc(C)n(-c3ccc(N(C)C)cc3)c2C)cc1 | 30.1% (inactive) |
| Cc1ccc(S(=O)(=O)NC(=O)c2cc(C)n(-c3ccccc3)c2C)cc1 | 24.3% (inactive) |
| CCOC(=O)c1c(-c2cccc3ccccc23)csc1NC(=O)C1C2CCC(O2)C1C(=O)O (stereo unspecified) | 26.3% (inactive) |
| CCOC(=O)c1c(NC(=O)/C=C/C(=O)O)sc(C)c1-c1ccc(F)cc1 | 9.12% (inactive) |
| CCOC(=O)c1cc(NC(=O)C2C3CCC(O3)C2C(=O)O)cc(C(=O)OCC)c1 (stereo unspecified) | -8.46% (inactive) |
| COC(=O)c1c(-c2ccc(C(C)(C)C)cc2)csc1NC(=O)C1C2CCC(O2)C1C(=O)O (stereo unspecified) | 35.5% (inactive) |
| O=C(O)C1C2CCC(O2)C1C(=O)Nc1ccc(F)cc1 (stereo unspecified) | -6.52% (inactive) |
| CCCOC(=O)c1c(-c2ccc(C)cc2C)csc1NC(=O)C1C2CCC(O2)C1C(=O)O (stereo unspecified) | 44.7% (inactive) |

| Structure (SMILES) | inhibition |
| --- | --- |
| CC(/C=N/NC(=O)c1ccccn1)=C\c1ccco1 | 9.53% (inactive) |
| Cc1ccc([N+](=O)[O-])cc1-c1ccc(/C=N\n2nnnc2N)o1 | 14.9% (inactive) |
| CSc1ccc(Cl)c(C(=O)OCC(=O)N(C)CCC#N)c1 | 1.64% (inactive) |
| Cc1ccc(C)c(N(C(=O)Cn2nnc3ccccc32)C(C(=O)NCc2ccco2)c2ccncc2)c1 (stereo unspecified) | -0.41% (inactive) |
| O=C1CCC(=O)N1CN(C(=O)c1ccco1)c1ccccc1 | -2.98% (inactive) |
| Cc1ccc(SCC(=O)NN2C(=O)c3ccccc3C2=O)cc1 | 2.07% (inactive) |
| O=C(Cc1ccccc1)NN1C(=O)c2ccccc2C1=O | 23.7% (inactive) |
| CCOc1cc(OCC)cc(C(=O)NC(=S)Nc2cccc(C(F)(F)F)c2)c1 | 3% (inactive) |
| COC(=O)c1[nH]c(C)c(/C(O)=C2\C(=O)C(=O)N(CCN3CCOCC3)C2c2ccc(C)o2)c1C (stereo unspecified) | 3.85% (inactive) |
| COc1ccc(/C=C/C2=NN(C)C(=O)CC2)cc1 | 48.2% (inactive) |
| Cc1ccc(NC(=O)c2cc(NC(=O)c3ccccc3C(=O)O)ccc2N2CCCCC2)cc1 | -63% (inactive) |
| O=C(O)CCC(=O)Nc1ccc(N2CCCCC2)c(C(=O)O)c1 | 10.6% (inactive) |
| C/C(=N\NC(N)=S)C1(C)CC2(CC(C)(C)OC2=O)C(=O)O1 (stereo unspecified) | -1.04% (inactive) |
| O=C(CSc1nccc(=O)[nH]1)N1N=C2/C(=C/c3ccco3)CCCC2C1c1ccco1 (stereo unspecified) | 13.7% (inactive) |
| Nc1nc(SCC(=O)N2N=C3/C(=C/c4ccco4)CCCC3C2c2ccco2)n[nH]1 (stereo unspecified) | 9.23% (inactive) |
| COc1c(Cl)cc(-c2noc(C)c2C(=O)NCc2ccc3c(c2)OCO3)cc1Cl | 2.83% (inactive) |
| Cc1ccnc(NC(=O)C2CCC(CNc3c(N4CCCC4)c(=O)c3=O)CC2)c1 (stereo unspecified) | 15.6% (inactive) |
| CC(C)Nc1nnc(SC(C)C(=O)Nc2ccc(Cl)cn2)s1 (stereo unspecified) | 5.71% (inactive) |
| COC(=O)N/N=C/c1ccc(OC(=O)/C=C/c2ccco2)cc1 | -6.97% (inactive) |
| CCOc1cccc2sc(N(CCN(CC)CC)C(=O)c3cccc([N+](=O)[O-])c3)nc12 | 3.1% (inactive) |
| O=C(CSC1=NCCS1)Nc1ccc(S(=O)(=O)NC2CCCCC2)cc1 | 8.51% (inactive) |
| COc1cc(NS(=O)(=O)c2ccc(NC(C)=O)cc2)nc(OC)n1 | -0.66% (inactive) |
